Results published in PubChem BioAssay AID743446 (Broad Institute, 2014).
Measured potencies and affinities stand elsewhere. A number with no mark means an inactive call. The rule behind the calls is not given here.

Test: HEK293 cell cytotoxicity, dose response, cytotoxicity control, plate reader, cherry-picked samples (AID 743446)
Conditions: hits give low values; at 26 µM unless noted

Row | Structure (SMILES) | max activity
1 | O=c1c2c(nc3cc(-c4ccc(F)cc4)[nH]n13)CCCC2 | -12.8%
2 | C[C@H](CO)N1C[C@H](C)[C@H](CN(C)C(=O)CN2CCOCC2)Oc2ncc(C#CCN(C)C)cc2C1=O | 18.5% [at 0.42 µM]
3 | Cc1cnc(NC(=O)c2ccc(OCC3CCCO3)cc2)s1 (configuration not stated) | 9% [at 6 µM]
4 | O=C(C[C@H]1CC[C@H](NS(=O)(=O)c2cccc(F)c2)[C@@H](CO)O1)N1CCCCC1 | 20.1% [at 0.05 µM]
5 | C[C@H](CO)N1C[C@H](C)[C@H](CN(C)C(=O)Nc2cccc3ccccc23)OCCCC[C@H](C)Oc2ccc(NC(=O)NC3CCCCC3)cc2C1=O | 68.9%
6 | COc1ccc(Cl)cc1C(=O)Nc1nc2ccccc2[nH]1 | 69.4% [at 0.195 µM]
7 | Cc1csc(NC(=O)c2ccc(OCC3CCCO3)cc2)n1 (configuration not stated) | 28.1% [at 3 µM]
8 | C=CCn1c(SCC(=O)Nc2ncc(Cc3ccc(C)c(Cl)c3)s2)nnc1-c1ccncc1 | -6.05% [at 3 µM]
9 | N#Cc1cccc(-c2ccc([C@@H]3[C@H](CO)N4CCCCN(C(=O)Nc5cccc(F)c5)C[C@@H]34)cc2)c1 | 4.74% [at 12 µM]
10 | NCC[C@H]1CC[C@H](NS(=O)(=O)Cc2ccccc2)[C@@H](CO)O1 | 24.3%
11 | CCCc1nc(SCC(=O)N2CCC(Cc3ccccc3)CC2)c2c(=O)n(C)c(=O)n(C)c2n1 | 11.8% [at 0.05 µM]
12 | C[C@H]1CCCCO[C@@H](CN(C)C(=O)Nc2ccc3c(c2)OCO3)[C@@H](C)CN([C@@H](C)CO)C(=O)c2cc(NC(=O)NC3CCCCC3)ccc2O1 | 26.2% [at 23.5 µM]
